Screening results deposited in PubChem by several laboratories.
Hits are enriched below; roughly 1.8% of the tested compounds scored in any of these assays.
MLLE-PAM2 inh – inhibitors of microRNA-mediated deadenylation, human PABP1 MLLE binding | inhibition, % at 20 µM | 360,000 compounds, 0.36% hits | GST-MLLE / FITC-PAM2 fluorescence polarization; in the data active = inhibition above about 35%, passing the limit was not always enough;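 also: plate controls were DMSO wells with GST-MLLE for no effect and wells lacking GST-MLLE protein for full effect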
PABP FP inh – PABP-poly(A) binding inhibition; P11940; 290,000 compounds, 1% hits; PABP-poly(A) RNA binding, fluorescence polarization; AID 2014; calls only at 35 µM;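 also: calls also rest on retests at 20 µM and on dose response follow-up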
EBV gp42 block – EBV gp42 inhibition | Q1HVG2 | Fluorescence polarization binding assay, mP read-out | inhibition, % (tested at 21.74 µM) | 220,000 compounds, 0.42% hits | AID 1085; in the data active = inhibition above about 50%
Target sequence (Q1HVG2 whole entry, looked up): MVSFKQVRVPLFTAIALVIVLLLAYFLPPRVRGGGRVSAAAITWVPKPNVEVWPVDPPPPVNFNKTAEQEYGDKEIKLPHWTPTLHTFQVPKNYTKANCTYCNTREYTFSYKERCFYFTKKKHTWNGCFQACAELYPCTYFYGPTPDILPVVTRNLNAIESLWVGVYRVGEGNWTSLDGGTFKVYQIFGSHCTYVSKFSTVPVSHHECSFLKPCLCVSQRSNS
eIF4H FP inh – inhibitors of RNA binding by human eIF4H. Q15056. eIF4H fluorescence polarization binding assay. inhibition, % at 35 µM. 290,000 compounds, 0.94% hits;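 also: calls also rest on retests at 20 µM and on dose response follow-up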
MEX-5 binding – C. elegans MEX-5 TCR-2 RNA binding activity. activity score (negative = inhibition of binding), % at 10 µM. MEX-5/FITC-TCR2 RNA binding, fluorescence polarization; hits give low values. 300,000 compounds, 0.38% hits;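 active = inhibition past about -25% in most replicates, and total fluorescence under double the plate's negative control median, limit read from the data; inconclusive = replicates evenly split on the limit, or fluorescence at least double controls; inactive = too little inhibition in most replicates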;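 also: 0% = DMSO and -100% = 5 µM competing unlabeled TCR2 RNA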
An asterisk follows results filed as active; i = inactive; ? = inconclusive; / = no result shown; + = active, no number. Unless noted, no rule for the calls is given here.

SMILES | MLLE-PAM2 inh | PABP FP inh | EBV gp42 block | eIF4H FP inh | MEX-5 binding
O=c1/c(=C/c2ccco2)sc2nc(-c3ccccc3Br)nn12 | 5 | + | -7 | 45* | /
CCN(CC)c1ccc(NC(=O)CSc2ccsc2[N+](=O)[O-])c(C)c1 | 8 | + | -3 | ? | 1
Cc1cccn2c(=O)c3cc(C(=O)N(C)C)n(C)c3nc12 | 53* | ? | 25 | ? | -17
C=CC(C)N1C(=O)S/C(=C\c2ccc(N3CCOCC3)cc2C)C1=O (stereo not drawn) | -76 | i | -33 | -13 | -1
O=C1CC(c2ccccc2)CC2=C1C1(CCCC1)N=C(Nc1nc3ccccc3o1)N2 (stereo not drawn) | -4 | / | / | / | /
Oc1ccc(-c2cn3c(n2)SCC3)cc1O | 31 | i | -22 | 46 | -40*
O=C1NN(c2cccc(Br)c2)C(=O)/C1=C/c1ccc(-c2cc([N+](=O)[O-])ccc2O)o1 | -10 | i | 101* | 96* | -1
CC(=O)Nc1ccc(CNc2nc3cc(-c4ccsc4)sc3c(=O)n2C)cc1 | 4 | / | / | / | /
COc1cc([C@@H]2[C@H]3CN(C)CC=C3C(C#N)=C(N)C2(C#N)C#N)cc2c1OCO2 | 4 | i | 9 | 122 | /
CCN1C(=O)[C@@H]2[C@@H]3CN(S(=O)(=O)c4ccc(C)cc4)[C@@H](c4ccccc4)[C@@H]3C(=O)C[C@@H]2C1=O | -10 | / | / | / | /
Cc1cc(C(=O)Nc2sc(C)c(C)c2C#N)no1 | 21 | i | -6 | 11 | -1
CN(C(=O)CN1CCN(c2cc(-c3cccc4oc5ccccc5c34)ncn2)CC1)c1ccccc1 | -1 | / | / | / | /
CN(Cc1ccccc1)S(=O)(=O)c1ccc(NC(=S)NC(=O)C(C)(C)C)cc1 | 36* | i | 2 | 2 | -1
CCCOc1ccc(C(=O)NNC(=S)NC(=O)c2cc(-c3ccc(Cl)cc3)nc3ccccc23)cc1 | 39* | i | 3 | 12 | 1
CCc1nc2ccc(C(=O)Nc3cc(-c4ccccc4)ccc3OC)cn2c1N(C)Cc1nccs1 | -5 | / | / | / | /
Cc1nc2ccccn2c(=O)c1NC(=O)c1ccc2c(c1)OCO2 | 8 | / | / | / | /
O=C1C(NS(=O)(=O)c2cccs2)=C(N2CCN(c3cccc(Cl)c3)CC2)C(=O)c2ccccc21 | 4 | + | -2 | 2.3* | 0
Cc1nnc(SCC(=O)NCc2ccco2)[nH]c1=O | 13 | + | -16 | 57* | -4
Oc1cccc(/C=N/N=C/c2cccc(O)c2O)c1O | 10 | i | / | -8 | -37*
COc1ccc(CCN2C(=O)NC(NC(C)=O)(C(F)(F)F)C2=O)cc1OC (stereo not drawn) | -5 | + | -3 | -3 | 0
CCCN(CC(=O)Nc1ccccc1C)C(=O)COc1c(C)cccc1C | -2 | / | / | / | /
CCOc1ccc(C2C(C#N)=C(N)SC(N)=C2C#N)cc1OC | / | ? | -19 | ? | 13
Fc1cccc(Cc2c(-c3ccccc3)nc3ccc(Cl)cn23)c1 | -5 | / | / | / | /
CCOc1ccc(NC(=O)c2cc3c(C)nc4ccccc4c3o2)cc1 | -12 | i | 55* | -4 | -4
COC(=O)[C@@H](NCc1ccc(B(O)O)cc1)C(C)C | 1 | / | / | / | /
SMILES | MLLE-PAM2 inh | PABP FP inh | EBV gp42 block | eIF4H FP inh | MEX-5 binding
CC1CCN(Cc2c(C(=O)N3CCc4ccccc4C3)nc3ccc(Cl)cn23)CC1 | -1 | i | / | 4 | -2
CCOC(=O)c1ccc(NC(=O)CC2Sc3ncnn3C2=O)cc1 (stereo not drawn) | 42* | i | -34 | -2 | 4
CCOc1ccc(C2C(C#N)=C(N)SC(N)=C2C#N)cc1OCC | -27 | i | -58 | 122* | 2
CCCCN1C(=O)C2Cc3c([nH]c4ccccc34)CN2C1=S (stereo not drawn) | 15 | i | 52* | 20 | -28*
C=CCc1ccc(OCC(O)COc2ccc(CC=C)cc2OC)c(OC)c1 | -12 | + | -5 | ? | -3
CC(=O)Nc1cc(NC(C)=O)cc(C(=O)N2CCCC3CCCCC32)c1 (stereo not drawn) | -28 | + | / | 79* | -4
Cc1cc(NS(=O)(=O)c2ccc(Nc3nc(-c4sc(N)nc4C)cs3)cc2)no1 | -37 | i | -8 | 26 | -29*
CC1(OC(=O)c2cccs2)C(=O)C=C2C=C3CCCN3C=C2C1=O (stereo not drawn) | 0 | + | 27 | 95* | -27*
O=C(O)c1ccc(CN2C(=O)c3cccc4c([N+](=O)[O-])ccc(c34)C2=O)cc1 | 51* | + | / | 81* | -6
CC(=O)N1CCc2c(sc(NC(=O)C3CCCCC3)c2C(N)=O)C1 | -4 | i | / | 60 | -27*
O=C(Nc1cccc(S(=O)(=O)N2CCCC2)c1)[C@H]1C[C@H](O)[C@@H](CO)O1 | -4 | / | / | / | /
